# From PubChem BioAssay
# This is a sample that favours compounds with a hit; in the whole collection about 8% have one here.
# HCV inhibitor: inhibitors of hepatitis C virus infection | Potency, µM (doses to about 41.8 µM), for inactives: at the highest dose activity change, negative = inhibition, actives largely listed as inhibitors | 340,000 compounds, 3.4% hits | AID 651820 | Huh7.5.1 HCVcc-Cre infection, luciferase reporter, 44 h; active means well fitted inhibition curve with a large enough effect; inconclusive means small, poorly fitted or top-dose-only effect, or another doubt; inactive means no such curve, though single readings can be large or run the other way; further: potency means the concentration at half of the fitted maximal effect; on the % scale 0 is the no-effect control and ±100 the full control effect
#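 Whole-lifecycle infectious HCVcc-Cre system; cells 1,000/well, compound then virus (~0.5 moi) added 4 h after plating, 44 h culture. Luciferase read 15 sec following 15 min substrate incubation, room temp.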
# Lassa entry inh: blocks Lassa virus binding to or entry into cells; 300,000 compounds, 1.2% hits; AID 540256; Lassa virus pseudotype entry inhibition, cell reporter; Potency, µM (top dose mostly 37.9 µM), for inactives: at the highest dose activity change, negative = inhibition, hits mostly inhibitors; calls by dose curve; tested in HEK293 cells; further: potency means the concentration at half of the fitted maximal effect; on the % scale 0 is the no-effect control and ±100 the full control effect; nearly all actives have a fitted effect of over 50% in size
# HCMV antiviral: inhibitors of human cytomegalovirus; activity change, negative = inhibition, % at 57.5 µM; HFF cells, HCMV-luciferase reporter, 72 h; active compounds read low; 410,000 compounds, 4.5% hits; in the data active means activity change below about -60%; inconclusive means no clear call, values can overlap the other calls; inactive means above about -39%; further: on the % scale 0 is the no-effect control and ±100 the full control effect
#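 Luciferase read-out from HCMV-luciferase-infected HFFs (MOI 1 PFU/cell) 72 h post infection at 37C; compounds added after 16 h cell attachment; activity normalized between buffer-only basal and Salinomycin (10uM) inhibitor controls.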
# SARS PLP yeast: inhibitors of SARS-CoV papain-like protease in yeast | Potency, µM (doses to about 32.9 µM), inactives show at the highest dose activity, positive = growth rescue, actives largely listed as activators | AID 485353 | S. cerevisiae expressing SARS-CoV PLpro, growth rescue | 330,000 compounds, 0.19% hits; calls by dose curve; further: potency means the concentration at half of the fitted maximal effect; 0% is about no effect; nearly all actives have a fitted effect of over 55% in size
# MARV entry inh: Marburg virus entry inhibition; AID 540276; Marburg virus pseudotyped entry inhibition, cell reporter; Potency, µM (doses to about 37.8 µM), for inactives: at the highest dose activity change, negative = inhibition, hits mostly inhibitors; 300,000 compounds, 1.8% hits; calls by dose curve; tested in HEK293 cells; further: potency means the concentration at half of the fitted maximal effect; on the % scale 0 is the no-effect control and ±100 the full control effect
# FMDV antiviral: foot and mouth disease virus antiviral activity | FMDV antiviral cell-based qHTS | Potency, µM (titrated, usually from 57.9 µM), for inactives: at the top dose activity change, negative = inhibition, hits mostly inhibitors | 410,000 compounds, 1.2% hits; calls by dose curve; tested in HEK293T cells; further: read-out not given here; potency means the concentration at half of the fitted maximal effect; on the % scale 0 is the no-effect control and ±100 the full control effect; nearly all actives have a fitted effect of over 45% in size
# An asterisk follows results filed as active; ? = inconclusive; nt = no result given; [ ] = another dose, or the depositor's remark.
SMILES,HCV inhibitor,Lassa entry inh,HCMV antiviral,SARS PLP yeast,MARV entry inh,FMDV antiviral
CC(=O)NC(C)(c1ccccc1)c1nc(-c2ccc(F)c(Cl)c2)cs1 (stereo unspecified),nt,nt,62,nt,nt,-3%
CC(C)Cc1ccc(CN2CCCC(NC(=O)c3nn(C)c(=O)c4ccccc34)C2)cc1 (stereo unspecified),?,nt,-5,-2%,nt,-22%
CC(=O)CCC1C2C(O)C(C(C)C)C(OC(=O)/C=C/c3ccccc3)CC12C (stereo unspecified),-16%,nt,1,1%,nt,?
CCCN1C(C)C(C(=O)OCC)=CN(Cc2ccc(Br)cc2)S1(=O)=O (stereo unspecified),?,nt,-36,-34%,nt,?
CCOc1cc(C(=O)N/N=C/C(Br)=C/c2ccccc2)cc(OCC)c1OCC,?,?,-76*,-17%,?,-15%
COC(=O)C1=C(C)N=C2S[C@H](C)C(=O)N2[C@@H]1/C=C\c1ccccc1OC,nt,nt,nt,nt,2%,nt
CC(Oc1ccc(Br)cc1)C(=O)N(Cc1nc(-c2ccccc2)no1)C(C)C (stereo unspecified),nt,-16%[46.1 µM],-70*,nt,?,?
Fc1ccc(OCCOCCN2CCCC2)cc1,18%,5%[46.1 µM],36,nt,?,-7%
COc1ccc(-c2nc3c4c(ncn3n2)-c2ccccc2CC42CCCC2)cc1,?,0%,-10,-24%,10%,32µM*
CCCNC(=O)c1nnc2n1CCN(C(=O)c1ccc(F)c(F)c1)C2,nt,nt,-4,nt,nt,nt
CC(C)CN1CC[C@@]2(CCCN(C(=O)c3cccc(F)c3)C2)C1,nt,nt,nt,nt,nt,-10%
O=C(NNC(=O)c1ccccc1O)c1ccc(Cl)c(S(=O)(=O)N2CCc3ccccc32)c1,?,?,-72*,1%,-29%[46.1 µM],?
CC(=N\Nc1ccc(Cl)cc1)/C(=N/O)C(=O)Nc1ccccc1,4%,13%,36,5%,15%,0%
O=C(Cc1csc(Nc2nc(=S)[nH]c3ccccc23)n1)NCc1ccc(Cl)cc1,nt,22%[14.3 µM],-11,-3%,4%,-17%
CCN1CCN(c2ccc(S(=O)(=O)N3CCCCC3)cc2NC(=O)COc2ccc(Cl)c(C)c2)CC1,11µM*,-2%[46.1 µM],17,1%,?,-13%
CC(C)c1ccc(C(CC(=O)c2ccc(Cl)cc2)C(=O)O)cc1 (stereo unspecified),19%,11%,45,-23%,?,1%
CCN(C(=O)Cn1nnc2sc(-c3ccccc3)cc2c1=O)c1cccc(C)c1,nt,19%[46.1 µM],2,nt,11%[46.1 µM],14%
COc1ccc(-c2nnn(CC(=O)N(CCCN3CCOCC3)C(C(=O)NC3CCCC3)c3ccco3)n2)cc1 (stereo unspecified),5%,-22%[46.1 µM],-37,0%,?,2%
COc1ccc(CCN(Cc2cccs2)S(=O)(=O)c2ccc(-n3cnnn3)cc2)cc1OC,11µM*,?,?,-5%,?,?
Fc1cccc(-c2nnn3c2nc(NCCc2ccccc2)c2ccccc23)c1,nt,11%[46.1 µM],59,nt,1%[46.1 µM],8%
CCc1ccc(C(=O)c2cn(CC(=O)Nc3ccc(F)c(F)c3)c3cc(OC)c(OC)cc3c2=O)cc1,nt,-26%[46.1 µM],-67*,nt,-3%[46.1 µM],?
CCC(CC)c1nnc(NC(=O)c2cc([N+](=O)[O-])ccc2N2CCCCC2)s1,7.1µM*,?,-34,6%,?,19%
COc1cc(-c2noc(-c3ccco3)n2)cc(OC)c1OC,13µM*,-6%,155,7%,-41%,14%
Cc1nn(C)cc1CN1CCCC(C(=O)c2ccc(-c3ccccc3)c(F)c2)C1 (stereo unspecified),10µM*,?,?,-1%,?,-9%
COc1ccc(NC(=O)C2Cc3c(-c4ccccc4)ccnc3O2)cc1OC (stereo unspecified),nt,nt,nt,nt,nt,35µM*
SMILES,HCV inhibitor,Lassa entry inh,HCMV antiviral,SARS PLP yeast,MARV entry inh,FMDV antiviral
Cc1ccc(C)c2c1[nH]c1ccc([N+](=O)[O-])cc12,10µM*,?,-30,-25%,-16%,-12%
C/C(=N\NC(=O)Cc1csc(N2CCOCC2)n1)c1ccc(Cl)c(Cl)c1,?,?,-27,0%,?,-14%
N#CC(C#N)=Cc1ccccc1OCc1ccccc1,nt,nt,nt,-3%,nt,nt
CCOC(=O)c1cc2nc(-c3ccccc3)cc(C)n2n1,?,10%,0,3%,-2%,-14%
CCCCOc1cccc(C(=O)N(Cc2cccs2)c2ccc(OC)cc2)c1,nt,-11%[46.1 µM],-60*,nt,?,-23%
CN(C)c1ccccc1C(=O)c1ccccc1N(C)C,4µM*,-6%,75,1%,?,83%
O=C(Nc1ccccc1)N1CCN(c2nc(-c3ccccc3)ns2)CC1,1.8µM*,5%,?,-3%,3%,?
COc1ccc(N(C(=O)COc2ccc(Br)cc2)S(=O)(=O)c2ccc(C)cc2)cc1,nt,-10%[46.1 µM],-1,nt,nt,14%
O=C(CN1C(=O)NC2(CCCC2)C1=O)N1CCN(S(=O)(=O)c2ccccc2)CC1,3%,6%[46.1 µM],21,-3%,?,-1%
CC(C)[C@@H](C(=O)NC1CCN(Cc2ccccc2)CC1)N1C(=O)N2CCc3c([nH]c4ccccc34)[C@@]2(C)C1=O,-52%,nt,-65*,7%,nt,-28%
CCOc1ccc(/C=C/C(=O)Nc2ccc(C(N)=O)cc2)cc1OC,5%,-17%,-39,14%,?,-20%
COc1cc(NC(=O)c2cnc(N)s2)cc(C(=O)Nc2cccc(C(F)(F)F)c2)c1,?,nt,-31,3%,nt,-2%
CCc1cc2c(nc1CC)CCCN2C,nt,nt,-37,nt,nt,nt
CCc1nnc(NC(=O)C(NC(=O)c2ccccc2Cl)C(C)C)s1 (stereo unspecified),-1%,4%,-31,5%,-1%[46.1 µM],-18%
Cc1ccc(-n2ncc3c(N4CCN(c5ccccc5)CC4)ncnc32)c(C)c1,4.5µM*,?,-82*,6%,-16%,3.2µM*
O=c1c2oc3ccccc3c2n(Cc2cccc(F)c2)c(=O)n1Cc1ccc2c(c1)OCO2,nt,-1%[46.1 µM],?,nt,nt,-19%
Cc1nc(N2CCN(Cc3ccccc3)CC2)nc2c1C(=O)CCC2,?,-16%,-97*,3%,?,25µM*
COc1ccc(CCNC(=O)CN2CCN(c3cccc(Cl)c3)CC2)cc1OC,10µM*,-8%,11,-8%,-29%,-27%
O=C(Nc1cccc(-c2nc3ccccc3[nH]2)c1)c1cccc(NC(=O)c2ccco2)c1,3.5µM*,?,-102*,3%,13µM*,32µM*
COc1ccc(NC(=O)C2Cc3c(-c4ccc(Cl)cc4)ccnc3O2)cn1 (stereo unspecified),nt,nt,-82*,nt,nt,?
Cn1c(-c2ccc(S(=O)(=O)N3CCCC3)cc2)csc1=Nc1ccc(Cl)c(Cl)c1,nt,?,-62*,nt,nt,0%
O=C(c1cccc(S(=O)(=O)N2CCc3ccccc32)c1)N1CCN(c2ccccn2)CC1,?,?,-78*,2%,?,?
COc1ccc(NC(=O)CCc2c(C)nc3cc(-c4cccc(F)c4)nn3c2C)cc1Cl,nt,5%[46.1 µM],-31,nt,5%[46.1 µM],-30%
CC(C)CN(C(=O)COc1ccc(C(C)(C)C)cc1)C1CCS(=O)(=O)C1 (stereo unspecified),6%,-14%,-10,-2%,10%,-12%
